Experiment [1] concerns the target ATP-dependent translocase ABCB1 (Homo sapiens) (UniProt P08183). Nature of the experiment: MDR1 (ABCB1) efflux transporter inhibition, cell-based (AID 377; in the data active = fluorescence slope change above about 50%). The settings on record: MDR1-expressing cells, fluorescent substrate accumulation slope; stronger effect = higher value; concentration not given here.
Experiment [2] is described as follows: inhibitors of polyQ protein aggregation (AID 1604). The settings on record: polyglutamine-induced protein aggregation inhibition assay; stronger effect = higher value; tested at 2.5 µM.
The nature of experiment [3]: enhancers of glutamate uptake in motor neurons, MN-1 cell line (AID 1612).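 Note: tested at 1 µM final; 0% = mean of DMSO vehicle wells on each plate; positive means more glutamate uptake than control and negative means less.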 The settings on record: MN-1 motor neuron cells, stronger effect = higher value.
Experiment [4] in a line: suppressors of polyglutamine aggregation in yeast, 75Q-TubH (AID 1616). The settings on record: S. cerevisiae 75Q-TubH polyglutamine aggregation suppression; stronger effect = higher value.
Experiment [5] can be described thus: rescue of polyQ-huntingtin neuronal dysfunction in worms, whole organism, C. elegans mechanosensory neurons, N-terminal huntingtin (AID 1599). The settings on record: touch response, stronger effect = higher value.
A short description of experiment [6]: inhibitors of Cryptococcus chitosan production, flow cytometry, Cibacron Brilliant Red staining (AID 1347148; call rule not given here;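 note: compound exposure lasted three days at 37 degrees C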). The settings on record: Cryptococcus neoformans chitosan, stronger effect = lower value; at 10 µM unless noted.
A short description of experiment [7]: growth inhibition of DIPG glioma cells, dose response, cell-based, SU-DIPG-IV, MIPE4.0, CellTiter-Glo, qHTS (AID 1347063; cut-off not given, nearly all actives have AC50 up to about 30 µM;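 note: compound exposure lasted 48 hours before the viability readout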). The conditions noted are these: SU-DIPG-IV viability, CellTiter-Glo ATP luminescence. (ATP-based viability assays read luminescence as a measure of living cells.)
The nature of experiment [8]: reducers of polyQ inclusions in PC12 cells, cell-based, NGF-treated PC12, GFPQ80 (AID 1614).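 Note: lower means fewer inclusions and 0 means no inclusions at all.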 The settings on record: PC12 NGF-treated GFP-polyQ80 inclusion reduction.
Experiment [9] is described as follows: CRL2098 osteosarcoma cell growth inhibition, synergistic combos for chromothripsis tumors, BGB or cisplatin IC20 combos (AID 1671454).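 Note: cells exposed for 96 h before readout; 0% = vehicle DMSO and 100% = killing by high DMSO.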 The conditions noted are these: CRL2098 osteosarcoma cells, drug combinations, stronger effect = higher value.
The nature of experiment [10]: HD-MB03 medulloblastoma cell growth inhibition, synergistic combos for chromothripsis tumors, BGB or cisplatin IC20 combos (AID 1671455; in the data active = inhibition above about 83%;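 note: 0% = vehicle DMSO and 100% = high DMSO as cytotoxic control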). The conditions noted are these: HD-MB03 medulloblastoma cells, stronger effect = higher value.
Experiment [11] can be described thus: UWB1.289 ovarian carcinoma cell growth inhibition, synergistic combos for chromothripsis tumors, BGB or cisplatin combos (AID 1671456).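 Note: cells exposed to compound for four days; 0% = vehicle DMSO and 100% = killing by high DMSO.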 The settings on record: UWB1.289 ovarian carcinoma cells, stronger effect = higher value.
Experiment [12] is described as follows: LFS_MB_2R medulloblastoma cell growth inhibition, synergistic combos for chromothripsis tumors, cisplatin combos (AID 1671457).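 Note: cells exposed to compound for four days before readout.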 The conditions noted are these: LFS_MB_2R medulloblastoma cells, stronger effect = higher value.
Experiment [13] is described as follows: UWB1.289_BRCA1 ovarian cancer growth, cell-based, BGB or cisplatin combinations (AID 1671459). The settings on record: UWB1.289 BRCA1 ovarian carcinoma, drug combinations, stronger effect = higher value.
Experiment [14] in a line: human astrocyte viability loss, single and combined drugs, cytotoxicity control for chromothriptic childhood tumor combination screen, cell-based, BGB or cisplatin IC20 combos (AID 1671460).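 Note: cells exposed to compounds for 96 hours before viability readout; 0% = vehicle and 100% = killing control.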 The conditions noted are these: Human astrocytes, drug combinations, stronger effect = higher value.
Experiment [15] in a line: HepG2 cytotoxicity, primary screen, cytotoxicity control for P. falciparum antimalarial project, cell-based, ATP luminescence (AID 2303;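 active = inhibition above 50%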;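 note: 0% = DMSO wells and 100% = digitonin-killed cells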). The conditions noted are these: HepG2 viability, 24-48 h, at 10 µM, stronger effect = higher value.
Experiment [16] has as its target L-lactate dehydrogenase (Plasmodium falciparum (isolate CDC / Honduras)) (UniProt Q27743). Nature of the experiment: PfLDH activity inhibition – cell lysate, 3D7 strain, counter-screen for P. falciparum growth inhibition project (AID 2304; call rule not given here;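 note: 0% = vehicle and 100% = reference inhibitor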). The conditions noted are these: P. falciparum 3D7 crude extract, LDH APAD/NBT absorbance; at 2 µM; stronger effect = higher value. Background: Counterscreens check selectivity or assay interference.

Experiment [17] in a line: inhibition of 3D7 malaria parasite growth – strain 3D7 (AID 2306; call rule not given here;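 note: 0% = DMSO wells and 100% = chloroquine plus artemisinin control wells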). The settings on record: P. falciparum 3D7 erythrocytic growth, LDH absorbance, 72 h; at 2 µM; stronger effect = higher value.
Experiment [18] deals with Calcium-dependent protein kinase 1 (Plasmodium falciparum (isolate 3D7)) (UniProt P62344). Nature of the experiment: PfCDPK1 kinase inhibitors, biochemical, TCAMS library (AID 1159585; cut-off not given, nearly all actives have IC50 up to about 0.98 µM;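 note: inhibitors leave more ATP so luminescence rises with inhibition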). The settings on record: recombinant PfCDPK1, Kinase-Glo ATP depletion luminescence. (In general: Kinase-Glo measures the ATP left after a reaction by luminescence.)
The target of experiment [19] is Plasmodium falciparum protein kinase 6 (PK6, PF3D7_1337100) (UniProt Q8IDW1). Description: PfPK6 kinase inhibitors, biochemical, TCAMS library (AID 1159586; call rule not given here). The settings on record: recombinant PfPK6, Kinase-Glo ATP depletion luminescence.
Experiment [20] deals with Protein kinase 7 (PK7), Plasmodium falciparum 3D7 (PF3D7_0213400) (UniProt Q7YTF7). Nature of the experiment: inhibition of Plasmodium PK7 catalytic activity – biochemical, TCAMS antimalarial set, Kinase-Glo luminescence (AID 1159587; call rule not given here). The settings on record: recombinant PfPK7, Kinase-Glo ATP depletion luminescence.

Structures are written as SMILES. Several values for one entry are separate records, joined by “and”; a condition that tells them apart may be missing. Equal values may be shown once. Inconclusive results are not listed. For part of these data: Measured potencies and affinities stand elsewhere. Activity calls are given as the source filed them. Cut-off read from the data, not from the text of the source, unless noted: active = inhibition above about 80%; inactive = the rest.

Sequence of ATP-dependent translocase ABCB1 (Homo sapiens) (P08183 whole entry, looked up): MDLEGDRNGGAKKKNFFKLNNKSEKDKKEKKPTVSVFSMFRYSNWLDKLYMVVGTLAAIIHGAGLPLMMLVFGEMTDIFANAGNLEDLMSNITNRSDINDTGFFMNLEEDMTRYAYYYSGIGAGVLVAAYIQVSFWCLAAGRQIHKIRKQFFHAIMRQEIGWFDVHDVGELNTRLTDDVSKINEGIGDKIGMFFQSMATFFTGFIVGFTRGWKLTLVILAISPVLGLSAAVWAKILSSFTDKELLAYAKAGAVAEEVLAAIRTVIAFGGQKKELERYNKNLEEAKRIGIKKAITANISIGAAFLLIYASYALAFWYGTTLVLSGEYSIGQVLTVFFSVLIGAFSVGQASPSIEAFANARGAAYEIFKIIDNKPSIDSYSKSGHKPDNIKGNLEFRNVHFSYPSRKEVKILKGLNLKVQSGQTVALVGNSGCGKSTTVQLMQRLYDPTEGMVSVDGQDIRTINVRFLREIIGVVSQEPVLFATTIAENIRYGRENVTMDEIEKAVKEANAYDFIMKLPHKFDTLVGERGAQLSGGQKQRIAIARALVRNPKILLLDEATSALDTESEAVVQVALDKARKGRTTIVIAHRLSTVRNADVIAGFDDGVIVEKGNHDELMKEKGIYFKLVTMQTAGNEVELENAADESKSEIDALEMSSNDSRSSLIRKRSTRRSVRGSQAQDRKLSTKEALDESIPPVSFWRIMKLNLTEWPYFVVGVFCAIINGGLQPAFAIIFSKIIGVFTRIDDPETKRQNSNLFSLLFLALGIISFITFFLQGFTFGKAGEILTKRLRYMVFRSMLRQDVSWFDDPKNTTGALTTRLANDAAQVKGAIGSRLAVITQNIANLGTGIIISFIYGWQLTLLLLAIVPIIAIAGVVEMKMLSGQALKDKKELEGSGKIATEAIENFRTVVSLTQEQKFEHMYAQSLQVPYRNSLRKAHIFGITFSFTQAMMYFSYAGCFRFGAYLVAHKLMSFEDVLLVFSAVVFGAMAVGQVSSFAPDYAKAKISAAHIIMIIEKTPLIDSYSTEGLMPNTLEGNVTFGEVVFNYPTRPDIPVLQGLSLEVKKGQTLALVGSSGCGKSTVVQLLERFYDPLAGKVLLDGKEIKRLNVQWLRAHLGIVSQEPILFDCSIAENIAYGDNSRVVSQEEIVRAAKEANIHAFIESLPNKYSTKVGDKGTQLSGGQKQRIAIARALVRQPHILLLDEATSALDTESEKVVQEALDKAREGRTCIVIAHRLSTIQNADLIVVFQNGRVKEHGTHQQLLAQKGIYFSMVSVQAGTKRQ
Sequence of L-lactate dehydrogenase (Plasmodium falciparum (isolate CDC / Honduras)) (Q27743 whole entry, looked up): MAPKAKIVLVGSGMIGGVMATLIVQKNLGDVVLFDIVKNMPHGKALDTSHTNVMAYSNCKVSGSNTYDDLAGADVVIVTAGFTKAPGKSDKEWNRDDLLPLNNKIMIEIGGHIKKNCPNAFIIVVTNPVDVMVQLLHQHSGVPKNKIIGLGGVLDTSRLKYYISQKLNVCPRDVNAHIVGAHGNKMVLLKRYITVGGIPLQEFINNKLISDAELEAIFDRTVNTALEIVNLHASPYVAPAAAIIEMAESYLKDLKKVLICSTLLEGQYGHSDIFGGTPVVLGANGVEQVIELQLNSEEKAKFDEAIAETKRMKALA
Sequence of Plasmodium falciparum protein kinase 6 (PK6, PF3D7_1337100) (Q8IDW1 1-305): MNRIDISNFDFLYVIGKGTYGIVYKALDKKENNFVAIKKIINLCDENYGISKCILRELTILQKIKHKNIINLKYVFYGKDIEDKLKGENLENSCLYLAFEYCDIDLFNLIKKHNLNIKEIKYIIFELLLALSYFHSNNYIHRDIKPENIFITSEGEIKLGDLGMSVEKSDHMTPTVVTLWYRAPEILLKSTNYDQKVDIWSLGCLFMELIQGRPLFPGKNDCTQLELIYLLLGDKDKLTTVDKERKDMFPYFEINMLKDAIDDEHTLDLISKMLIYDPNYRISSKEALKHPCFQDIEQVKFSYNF
Sequence of Calcium-dependent protein kinase 1 (Plasmodium falciparum (isolate 3D7)) (P62344 whole entry, looked up): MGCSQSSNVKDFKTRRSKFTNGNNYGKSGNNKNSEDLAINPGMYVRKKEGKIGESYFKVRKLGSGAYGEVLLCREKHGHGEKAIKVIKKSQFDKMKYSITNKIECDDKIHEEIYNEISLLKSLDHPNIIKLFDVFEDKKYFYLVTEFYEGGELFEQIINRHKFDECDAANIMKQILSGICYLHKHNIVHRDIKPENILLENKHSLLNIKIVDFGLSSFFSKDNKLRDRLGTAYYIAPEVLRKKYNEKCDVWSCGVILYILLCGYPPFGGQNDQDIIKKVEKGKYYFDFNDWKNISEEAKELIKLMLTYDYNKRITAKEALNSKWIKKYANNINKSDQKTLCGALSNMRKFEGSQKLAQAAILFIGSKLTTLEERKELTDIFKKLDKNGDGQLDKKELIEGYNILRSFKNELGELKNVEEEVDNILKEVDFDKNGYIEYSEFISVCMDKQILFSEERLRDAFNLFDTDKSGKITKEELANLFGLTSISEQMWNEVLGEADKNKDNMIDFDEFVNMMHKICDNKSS
Sequence of Protein kinase 7 (PK7), Plasmodium falciparum 3D7 (PF3D7_0213400) (Q7YTF7 1-343): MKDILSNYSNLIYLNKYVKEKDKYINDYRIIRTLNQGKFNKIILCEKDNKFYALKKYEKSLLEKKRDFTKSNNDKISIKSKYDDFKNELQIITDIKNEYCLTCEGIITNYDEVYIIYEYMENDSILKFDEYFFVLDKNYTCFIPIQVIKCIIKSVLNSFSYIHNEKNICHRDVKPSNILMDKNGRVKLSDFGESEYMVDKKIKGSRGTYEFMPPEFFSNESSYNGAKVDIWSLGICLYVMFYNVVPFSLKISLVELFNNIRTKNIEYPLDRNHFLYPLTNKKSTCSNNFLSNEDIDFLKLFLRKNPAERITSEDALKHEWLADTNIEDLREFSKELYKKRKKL

`CC(C)(C)c1ccc(C(O)CCCN2CCC(C(O)(c3ccccc3)c3ccccc3)CC2)cc1` (configuration not stated): in experiment [1], the fluorescence slope change is 182% (active). Moreover, the inhibition of aggregation in experiment [2] was 4.76%. The glutamate uptake change in [3] was -7.35%. In [4], this compound showed an aggregation suppression score of 0.868.

Regarding `CC(C)(C)CC(C)(C)c1ccc(OCCOCC[N+](C)(C)Cc2ccccc2)cc1`, the fluorescence slope change in [1] was 152% (active). Also, the rescue above control in [5] turned out to be 0. Moreover, the inhibition of aggregation in [2] amounted to 58.6%. The glutamate uptake change in experiment [3] is -11.3%. Moreover, the aggregation suppression score in experiment [4] is -0.0343.

As to `CC1=C(/C=C/C(C)=C/C=C/C(C)=C\C(=O)O)C(C)(C)CCC1`, the fluorescence slope change in experiment [1] was 188% (active). The fold fluorescence in experiment [6] is 5.81 (inactive).

For the compound `COc1ccc(/C=C/C(=O)Nc2ccccc2C(=O)O)cc1OC`, the result in experiment [7] was inactive.

The compound `CN(C)c1nc(N(C)C)nc(N(C)C)n1` displayed a rescue above control in experiment [5] of 6.66. For the same compound, the inhibition of aggregation in experiment [2] is 78.1%. Also, the glutamate uptake change in [3] is 20.9%. Also, in experiment [8], the inclusion score stood at 2. Further, in experiment [4], the aggregation suppression score was 1.21. For the same compound, in experiment [7], the compound was classed as inactive. Besides, the inhibition is -49.5% (inactive) and -47.8% (inactive) in experiment [9] (at 0.5 µM); -51.4% and 13.2% in [9] (measured here: combination with BGB at IC20, at 0.5 µM); -47.8% and -102% in experiment [9] (measured here: combination with cisplatin at IC20, at 0.5 µM); 1.44% (inactive) and -2.84% (inactive) in experiment [10] (at 0.5 µM); -7.11% and -19.4% in experiment [10] (measured here: combo with BGB at IC20, at 0.5 µM); 0.726% and 22% in experiment [10] (measured here: combo with cisplatin at IC20, at 0.5 µM). In addition, the inhibition in experiment [11] (at 0.5 µM) is -1.03% (inactive) and 0.53% (inactive); in experiment [11] (measured here: inhibition with BGB combination, at 0.05 µM), -18.8% and -9.83%; in experiment [11] (measured here: inhibition with cisplatin combination, at 0.05 µM), -9.85% and -22.8%; in [12] (at 0.5 µM), -22.5% (inactive) and -23.2% (inactive); in [12] (measured here: combination with cisplatin, at 0.5 µM), -24.3% and -25.9%; in experiment [12] (measured here: combination with cisplatin, at 5 µM) it was -28.5% and -13.6%. Also, the inhibition was 3.42% and 17.2% in [13] (BGB combination, concentration series, at 5 µM); -3.79% (inactive) and -4% (inactive) in experiment [13] (at 0.5 µM); 4.29% and 15.7% in experiment [13] (cisplatin combination, concentration series, at 5 µM); 2.24% (inactive) and 16.1% (inactive) in [14] (at 0.5 µM); 5.31% and 10% in experiment [14] (measured here: combo with BGB IC20, at 0.5 µM); -12.9% and 15.6% in [14] (measured here: combo with cisplatin IC20, at 0.5 µM).

As for `CC(C)NCC(O)COc1ccc(CC(N)=O)cc1` (configuration not stated), in experiment [5], the rescue above control is -0.75. Also, the inhibition of aggregation in experiment [2] was -11.1%. Further, the glutamate uptake change in [3] is -9.65%. For the same compound, the inclusion score in [8] was 2. This compound returned an aggregation suppression score in [4] of 1.39.

Turning to `C[C@H]1COc2c(N3CCN(C)CC3)c(F)cc3c(=O)c(C(=O)O)cn1c23`, the compound was classed as inactive in experiment [7].

For `O=c1ccc2ccc(O)c(O)c2o1`, the inhibition in [15] was 4% (inactive); in experiment [16], 0% (inactive). Further, the growth inhibition in experiment [17] is 85% (active). Further, the outcome in [18], in experiment [19] and in [20] was inactive.

In the case of `CC(C(=O)O)c1ccc(-c2ccccc2)c(F)c1` (configuration not stated), the rescue above control in experiment [5] is 19. Besides, the inhibition of aggregation in experiment [2] was determined as 29%. Besides, the glutamate uptake change in experiment [3] amounted to 14.1%. This compound returned an inclusion score in [8] of 2. In addition, the aggregation suppression score in experiment [4] amounted to 0.00404.

Regarding `CC[C@H]1OC(=O)[C@H](C)[C@@H](O[C@H]2C[C@@](C)(OC)[C@@H](O)[C@H](C)O2)[C@H](C)[C@@H](O[C@@H]2O[C@H](C)C[C@H](N(C)C)[C@H]2O)[C@](C)(OC)C[C@@H](C)C(=O)[C@H](C)[C@@H](O)[C@]1(C)O`, in experiment [7], the compound was classed as inactive.

As for `COc1ccc(C[C@H](N)C(=O)N[C@H]2[C@@H](O)[C@H](n3cnc4c(N(C)C)ncnc43)O[C@@H]2CO)cc1`, the inhibition in [15] was 98% (active); in experiment [16] it was 5% (inactive). Also, the growth inhibition in experiment [17] is 100% (active). Also, the outcome in experiment [18], in experiment [19] and in experiment [20] was inactive.

As to `Nc1ncnc2c1ncn2[C@@H]1O[C@H](CO)[C@@H](O)[C@@H]1O`, the rescue above control in experiment [5] was -14.3. Besides, the inhibition of aggregation in experiment [2] amounted to 56.1%. Moreover, the glutamate uptake change in [3] stood at 13.7%. The compound further returned an inclusion score in experiment [8] of 1.5. This compound came in with an aggregation suppression score in experiment [4] of 0.666.

In experiment [5], `COC(=O)[C@H](c1ccccc1Cl)N1CCc2sccc2C1` displayed a rescue above control of 1.25. Besides, the inhibition of aggregation in [2] stood at 77.8%. Further, in experiment [3], the glutamate uptake change is -7.57%. The same compound gave an inclusion score in experiment [8] of 2. For the same compound, in [4], the aggregation suppression score stood at 1.88. Further, in [7], the result was inactive.

Regarding `CNCCC(Oc1ccc(C(F)(F)F)cc1)c1ccccc1` (configuration not stated), the fluorescence slope change in experiment [1] was 110% (active).

In general, inhibition refers to the change of the read-out against control, counted positive when it falls.

The values are drawn from PubChem BioAssay.
